Where “and” joins values, the source holds several entries; their conditions need not be identical. Identical values can stand only once. Screen size: about 5,500 compounds; about 2,000 (36%) were called active. Inconclusive results (about 18%) are left out. Rule as the data show it: active = normalized growth mostly below about 0.91 (no sharp cut-off); inconclusive = no clear call, values can overlap the other calls; inactive = mostly above about 0.92. The list shows a part of the results.
Assay: chemical genetic growth profiling, strain panel (AID 1159580);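 also: tested at 20 µM; growth read once vehicle control cultures reached saturation at 30 °C; 1 = growth at the plate median or of vehicle wells; lower values mean less growth of the strain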
Conditions: growth OD
[1] = S. cerevisiae deletion strains, locus YBR021W, strain FUR4, hits give low values
[2] = S. cerevisiae deletion strains, locus YBR229C, strain ROT2, hits give low values
[3] = S. cerevisiae deletion strains, locus YCL029C, strain bik1, hits give low values
[4] = S. cerevisiae deletion strains, locus YDL035C, strain GPR1, hits give low values
[5] = S. cerevisiae deletion strains, locus YDL074C, strain BRE1, hits give low values
[6] = S. cerevisiae deletion strains, locus YDL101C, strain DUN1, hits give low values
[7] = S. cerevisiae deletion strains, locus YDL185W, strain tfp1, hits give low values
[8] = S. cerevisiae deletion strains, locus YDL192W, strain arf1, hits give low values
[9] = S. cerevisiae deletion strains, locus YDR101C, strain arx1, hits give low values
[10] = S. cerevisiae deletion strains, locus YDR150W, strain NUM1, hits give low values
[11] = S. cerevisiae deletion strains, locus YDR162C, strain NBP2, hits give low values
[12] = S. cerevisiae deletion strains, locus YDR318W, strain mcm21, hits give low values
[13] = S. cerevisiae deletion strains, locus YDR388W, hits give low values
[14] = S. cerevisiae deletion strains, locus YDR502C, strain sam2, hits give low values
[15] = S. cerevisiae deletion strains, locus YEL061C, strain CIN8, hits give low values
[16] = S. cerevisiae deletion strains, locus YER110C, hits give low values
[17] = S. cerevisiae deletion strains, locus YER155C, strain BEM2, hits give low values
[18] = S. cerevisiae deletion strains, locus YER167W, strain BCK2, hits give low values
[19] = S. cerevisiae deletion strains, locus YGL078C, strain dbp3, hits give low values
[20] = S. cerevisiae deletion strains, locus YGL086W, strain mad1, hits give low values
[21] = S. cerevisiae deletion strains, locus YGL248W, strain PDE1, hits give low values
[22] = S. cerevisiae deletion strains, locus YGR135W, strain pre9, hits give low values
[23] = S. cerevisiae deletion strains, locus YGR252W, strain gcn5, hits give low values
[24] = S. cerevisiae deletion strains, locus YHR030C, strain SLT2, hits give low values
[25] = S. cerevisiae deletion strains, locus YHR079C, strain IRE1 (second series), hits give low values
[26] = S. cerevisiae deletion strains, locus YHR094C, strain hxt1, hits give low values
[27] = S. cerevisiae deletion strains, locus YHR129C, strain ARP1, hits give low values
[28] = S. cerevisiae deletion strains, locus YHR200W, strain rpn10, hits give low values
[29] = S. cerevisiae deletion strains, locus YIL066C, strain RNR3, hits give low values
[30] = S. cerevisiae deletion strains, locus YIL073C, strain SPO22, hits give low values
[31] = S. cerevisiae deletion strains, locus YIL125W, strain kgd1, hits give low values
[32] = S. cerevisiae deletion strains, locus YIR030C, strain dcg1, hits give low values
[33] = S. cerevisiae deletion strains, locus YJL095W, strain BCK1, hits give low values
[34] = S. cerevisiae deletion strains, locus YJL134W, strain LCB3, hits give low values
[35] = S. cerevisiae deletion strains, locus YJL168C, strain set2, hits give low values
[36] = S. cerevisiae deletion strains, locus YJL187C, strain SWE1 (second series), hits give low values
[37] = S. cerevisiae deletion strains, locus YJR043C, strain POL32, hits give low values
[38] = S. cerevisiae deletion strains, locus YKL009W, strain mrt4, hits give low values
[39] = S. cerevisiae deletion strains, locus YKL068W, hits give low values
[40] = S. cerevisiae deletion strains, locus YKL085W, strain MDH1 (second series), hits give low values
[41] = S. cerevisiae deletion strains, locus YKL085W, strain MDH1, hits give low values
[42] = S. cerevisiae deletion strains, locus YKR001C, strain vps1, hits give low values
[43] = S. cerevisiae deletion strains, locus YLR039C, strain RIC1, hits give low values
[44] = S. cerevisiae deletion strains, locus YLR058C, strain SHM2, hits give low values
[45] = S. cerevisiae deletion strains, locus YLR102C, strain apc9, hits give low values
[46] = S. cerevisiae deletion strains, locus YLR262C, strain YPT6, hits give low values
[47] = S. cerevisiae deletion strains, locus YLR268W, strain sec22, hits give low values
[48] = S. cerevisiae deletion strains, locus YLR330W, strain CHS5, hits give low values
[49] = S. cerevisiae deletion strains, locus YLR342W, strain FKS1 (second series), hits give low values
[50] = S. cerevisiae deletion strains, locus YLR371W, strain rom2, hits give low values
[51] = S. cerevisiae deletion strains, locus YLR418C, strain cdc73, hits give low values
[52] = S. cerevisiae deletion strains, locus YML016C, strain PPZ1, hits give low values
[53] = S. cerevisiae deletion strains, locus YML032C, strain rad52, hits give low values
[54] = S. cerevisiae deletion strains, locus YML124C, strain tub3, hits give low values
[55] = S. cerevisiae deletion strains, locus YMR078C, strain ctf18, hits give low values
[56] = S. cerevisiae deletion strains, locus YMR223W, strain ubp8, hits give low values
[57] = S. cerevisiae deletion strains, locus YMR307W, strain GAS1, hits give low values
[58] = S. cerevisiae deletion strains, locus YNL067W, strain RPL9B, hits give low values
[59] = S. cerevisiae deletion strains, locus YNL128W, strain TEP1, hits give low values
[60] = S. cerevisiae deletion strains, locus YNL233W, strain BNI4, hits give low values
[61] = S. cerevisiae deletion strains, locus YNL250W, strain rad50, hits give low values
[62] = S. cerevisiae deletion strains, locus YNL271C, strain bni1, hits give low values
[63] = S. cerevisiae deletion strains, locus YNL298W, strain CLA4, hits give low values
[64] = S. cerevisiae deletion strains, locus YNL307C, strain MCK1, hits give low values
[65] = S. cerevisiae deletion strains, locus YNL322C, strain KRE1, hits give low values
[66] = S. cerevisiae deletion strains, locus YNR052C, strain pop2, hits give low values
[67] = S. cerevisiae deletion strains, locus YOL012C, strain htz1
[68] = S. cerevisiae deletion strains, locus YOL147C, strain pex11, hits give low values
[69] = S. cerevisiae deletion strains, locus YOR061W, strain CKA2, hits give low values
[70] = S. cerevisiae deletion strains, locus YOR069W, strain VPS5, hits give low values
[71] = S. cerevisiae deletion strains, locus YOR136W, strain idh2, hits give low values
[72] = S. cerevisiae deletion strains, locus YOR144C, strain elg1, hits give low values
[73] = S. cerevisiae deletion strains, locus YOR184W, strain ser1, hits give low values
[74] = S. cerevisiae deletion strains, locus YOR316C, strain cot1, hits give low values
[75] = S. cerevisiae deletion strains, locus YPR119W, strain clb2, hits give low values
[76] = S. cerevisiae deletion strains, locus YPR141C, strain kar3, hits give low values
[77] = S. cerevisiae deletion strains, locus YPR163C, strain tif3, hits give low values
[78] = S. cerevisiae deletion strains, locus YPR167C, strain met16, hits give low values
[79] = S. cerevisiae deletion strains, strain wtn01, hits give low values
[80] = S. cerevisiae strains, strain wild type, hits give low values

Measured: normalized growth

COc1cc2c(cc1/C=C/C(=O)c1cc(OC)c(OC)cc1OC)OCO2
inactive: [1] 1.14 | [2] 0.968 | [3] 1.02 | [4] 1 | [5] 1.05 | [6] 0.994 | S. cerevisiae deletion strains, locus YDL134C, strain PPH21, hits give low values 1.01 | [7] 1 | [8] 1.01 | [9] 0.998 | [10] 1.02 | [11] 0.974 | [12] 1.01 | [13] 1.02 | [14] 1.02 | [15] 1 | [16] 1.02 | [17] 1.02 | [18] 1.03 | [19] 0.997 | [20] 1.01 | [21] 0.996 | [22] 1.01 | S. cerevisiae deletion strains, locus YGR229C, strain SMI1, hits give low values 1.01 | [23] 1.08 | [24] 1.02 | [25] 1 | [26] 1.01 | [27] 1.02 | [28] 1.02 | [29] 1.01 | [30] 1.06 | [31] 1.03 | [32] 1.01 | [33] 1 | [34] 1.01 | [35] 1.01 | [36] 1 | [37] 1.02 | [38] 1.02 | [39] 1 | [40] 1 | [41] 1 | S. cerevisiae deletion strains, locus YKL190W, strain CNB1, hits give low values 0.994 | [42] 1.02 | [43] 0.994 | [44] 0.998 | [45] 1.02 | [46] 1.01 | [47] 1.02 | [48] 1.02 | [49] 1.06 | [50] 1.02 | [51] 1.04 | [52] 1.01 | [53] 1.02 | [54] 0.995 | [55] 1.03 | [56] 1.01 | S. cerevisiae deletion strains, locus YMR263W, strain SAP30, hits give low values 1 | [57] 1.21 | [58] 0.998 | [59] 0.996 | S. cerevisiae deletion strains, locus YNL153C, strain GIM3, hits give low values 0.983 | [60] 1.02 | [61] 1.01 | [62] 1.01 | [63] 1.02 | [64] 1.03 | [65] 1.01 | [66] 1.01 | S. cerevisiae deletion strains, locus YOL006C, strain TOP1, hits give low values 1.27 | [67] 1.18 | [68] 1.01 | [69] 0.975 | [70] 1.01 | [71] 1.02 | [72] 1 | [73] 0.993 | [74] 1.04 | S. cerevisiae deletion strains, locus YPL055C, strain LGE1, hits give low values 1.05 | [75] 1.01 | [76] 1.01 | [77] 1.01 | [78] 1.01 | [79] 1.01 | [80] 1.01

COc1cc2c(cc1-c1cc3cc4ccoc4cc3oc1=O)OCO2
active: [1] 1.31 [resistant] | [17] 1.11 [resistant] | [26] 1.16 [resistant] | [38] 1.19 [resistant] | [50] 1.18 [resistant] | [57] 1.57 [resistant] | [65] 1.16 [resistant] | [74] 1.17 [resistant]
inactive: [2] 0.995 | [3] 0.965 | [4] 1.01 | [5] 1 | [6] 0.98 | [7] 0.97 | [8] 1.01 | [9] 0.981 | [10] 0.991 | [11] 0.977 | [12] 0.973 | [13] 0.965 | [14] 0.95 | [15] 1.01 | [16] 0.97 | [18] 1.02 | [19] 0.997 | [20] 1.01 | [21] 0.977 | S. cerevisiae deletion strains, locus YGR078C, strain PAC10, hits give low values 0.993 | [22] 0.993 | [23] 1.16 | [24] 0.984 and 1 | [25] 0.979 | S. cerevisiae deletion strains, locus YHR079C, strain IRE1, hits give low values 1.01 | [27] 1.01 | [28] 0.972 | [29] 0.973 | [30] 0.902 | [31] 0.984 | [32] 0.989 | [33] 0.979 and 1 | [34] 0.973 | [35] 1.01 | [36] 0.98 | [37] 1.01 | S. cerevisiae deletion strains, locus YJR066W, strain TOR1, hits give low values 0.942 | [39] 1.02 | [40] 1.05 | [41] 1.05 | [42] 1.01 | [43] 0.954 | [44] 0.973 | [45] 0.997 | S. cerevisiae deletion strains, locus YLR113W, strain HOG1, hits give low values 0.996 | [46] 1.19 | [47] 0.95 | [48] 0.983 | [49] 0.993 | [51] 0.915 | [52] 0.982 | [53] 0.983 | [54] 0.975 | [55] 0.984 | [56] 0.999 | [58] 0.968 | [59] 1.01 | S. cerevisiae deletion strains, locus YNL183C, strain NPR1, hits give low values 0.925 | [60] 1 | [61] 0.975 | [62] 0.991 | [63] 1 | [64] 0.944 | [66] 1.03 | [67] 1.22 | [68] 0.992 | [69] 0.971 | [70] 0.977 | [71] 0.987 | [72] 0.981 | [73] 0.907 | S. cerevisiae deletion strains, locus YOR231W, strain MKK1, hits give low values 1.07 | S. cerevisiae deletion strains, locus YPL241C, strain CIN2, hits give low values 0.984 | S. cerevisiae deletion strains, locus YPL256C, strain CLN2, hits give low values 1.01 | [75] 0.966 | [76] 1.02 | [77] 0.969 | [78] 0.995 | [79] 0.972 | [80] 1.01
